# Source: PubChem BioAssay (Bradner/Qi Labs at DFCI)
# This excerpt belongs to a sample that is enriched for hits.
# CBX7 inh = CBX7 inhibition, primary AlphaScreen. 1.1% of 66,000 active. AID 1224903. AlphaScreen His6-CBX7 / biotin-H3K27me3 peptide binding; active compounds read low. normalised signal (fraction of DMSO) (concentration not given with the values); in the data active means normalised signal below about 0.5
# Target sequence (O95931 whole entry, looked up): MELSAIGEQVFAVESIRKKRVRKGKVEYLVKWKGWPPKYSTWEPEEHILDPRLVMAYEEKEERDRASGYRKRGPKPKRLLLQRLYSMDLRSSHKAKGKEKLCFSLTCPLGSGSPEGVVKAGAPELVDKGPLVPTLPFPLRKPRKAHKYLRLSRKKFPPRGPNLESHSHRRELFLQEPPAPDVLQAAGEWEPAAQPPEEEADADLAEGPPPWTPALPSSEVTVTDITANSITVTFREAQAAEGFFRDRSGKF
# Numbers without * were called inactive.
SMILES,CBX7 inh
COc1ccc(-n2nc(C(=O)Nc3cc(Cl)c(OC)cc3OC)c3ccccc3c2=O)cc1,1
Cc1ccc(Cc2c(C)nc3nc(SCC(=O)NC4CCCCC4)nn3c2C)cc1,1.1
COc1ccc(CCNc2oc(COc3ccc(Cl)cc3)nc2C#N)cc1OC,0.95
Cc1cc(N2CCCCC2)nc2ccc(NC(=O)C3COc4ccccc4O3)cc12 (centres undefined),1
CCC1=Nc2cc(C(=O)NCc3ccccc3)ccc2Sc2ccc(Cl)cc21,1.1
COc1ccc(N2CCN(c3oc(COc4ccccc4OC)nc3C#N)CC2)cc1,0.55
COc1ccc(-c2csc(Nc3cccc(C(=O)O)c3)n2)cc1,0.75
Cc1ccc(-c2cc(-c3ccc(F)cc3)n3ncnc3n2)cc1,0.86
CCN1CCN(CCCNC(=O)COc2ccc3c(c2)C(=O)CC(C)(C)O3)CC1,0.45*
COc1ccccc1-n1cnc2cc(Nc3nnc(C)c4ccccc34)ccc21,1
CCc1ccc(CN(C(=O)COc2ccc(C(C)C)cc2)C2CCS(=O)(=O)C2)cc1 (centres undefined),0.9
OC1(c2ccc3c(c2)c2c4n3CCN(Cc3ccccc3)C4CCC2)CCCC1 (centres undefined),0.37*
CCN1CCN(c2ccc3nnc(CCC(=O)Nc4ccc(C)c(C)c4)n3n2)CC1,1.1
Cc1oc(-c2cccc(F)c2)nc1CSCC(=O)NC1CCCCC1,1.2
COc1ccc(C)cc1Nc1nc(-c2ccccc2F)nc2ccccc12,2
COc1ccc(N2CCN(C(=O)Cc3c(C(=O)O)[nH]c4ccc(Cl)cc34)CC2)cc1,1.1
CCOc1cc(/C=C/c2cc(C(F)(F)F)[nH]c(=O)n2)ccc1OCc1ccc(F)cc1,1
CCN1C(=O)c2ccccc2Sc2ccc(C(=O)NCc3cc(OC)ccc3OC)cc21,1
Fc1ccc(Nc2c(-c3ccc(Cl)cc3)nc3ncccn23)cc1,1.2
CCOC(=O)c1cnc2ccc(OC)cc2c1Nc1ccc(C)c(C)c1,1.1
Cc1ccc(-c2nc3ccccn3c2Nc2ccc3c(c2)OCO3)cc1,0.35*
COc1ccc(Nc2nc(-c3ccccc3F)nc3ccccc23)cc1Cl,0.99
Cc1ccc(NC(=O)CN2C(=O)c3ccccc3Sc3ccc(C(=O)N4CCCC4)cc32)cc1F,0.97
COc1ccc(-c2noc(CCC(=O)NCCN(C)C)n2)cc1,0.89
COc1ccc(N2CCN(c3oc(COc4ccccc4C)nc3C#N)CC2)cc1,0.52
SMILES,CBX7 inh
COc1ccc(OC)c(NS(=O)(=O)c2ccc(OC)c3ncccc23)c1,1
Fc1ccc(Nc2c(-c3ccccc3)nc3ccccn23)cc1,1
Cc1nn(-c2ccccc2)c(Cl)c1C(=O)Nc1ccc(C)c2cccnc12,0.96
CCOc1ccc(C2C(N3C(=O)c4ccccc4C3=O)C(=O)N2c2ccc(Br)c(C)c2)cc1 (centres undefined),0.93
COc1ccc(OCc2nc(C#N)c(N3CCCC3)o2)cc1,0.86
Cc1nc(Nc2cccc(C(F)(F)F)c2)c2c3c(sc2n1)CCCC3,1.3
CCc1ccc(-c2csc(Nc3cc(OC)c(Cl)cc3OC)n2)cc1,0.66
Cc1cccc(NC2c3ccccc3C(=O)N2c2ccc(Cl)cn2)c1C (centres undefined),0.93
CC(=O)Nc1ccc(-n2c(/C=C\c3ccc(F)cc3)nc3ccccc3c2=O)cc1,1.1
CC1CC(C)CN(S(=O)(=O)c2ccc(C(=O)Nc3nnc(C4CC4)o3)cc2)C1 (centres undefined),0.065*
O=C(NCCCn1ccnc1)c1cc(-c2ccco2)on1,0.42*
Clc1ccc(Nc2c(-c3ccccn3)nc3ccc(Cl)cn23)cc1,0.92
Cc1ccc(-c2ccc(=O)n(CC(=O)NCCCN3CCN(C)CC3)n2)cc1,1
CC1CN(S(=O)(=O)c2ccc(C(=O)Nc3nc(-c4ccncc4)cs3)cc2)CC(C)O1 (centres undefined),0.99
CCc1nn(-c2ccccc2F)c2c1C(=O)CC(c1ccccc1)C2 (centres undefined),0.97
CCN(c1ccccc1)S(=O)(=O)c1ccc2[nH]cc(C(=O)N3CC(C)CC(C)C3)c(=O)c2c1 (centres undefined),0.93
CCOC(=O)c1[nH]cnc1C(=O)Nc1ccc(OC)cc1,0.066*
Cc1ccccc1Nc1c(-c2cccnc2)nc2cccc(C)n12,0.92
Cc1nnc(NC(=O)c2ccc(S(=O)(=O)N3CCCC(C)C3)cc2)o1 (centres undefined),0.75
Clc1ccc(-c2nc3ccccn3c2Nc2ccc3c(c2)OCCO3)cc1,0.61
CCCCN(C)S(=O)(=O)c1ccc(C(=O)Nc2nc(-c3ccccn3)cs2)cc1,0.098*
COc1ccccc1OCCCCc1c(C)n[nH]c1C,0.97
CCOc1ccc(Nc2nnc(C(C)(C)C)c(=O)[nH]2)cc1,1
COc1ccc(N2C(=O)CCC(C(=O)NCc3ccccc3OC)C2c2ccc(F)cc2)cc1 (centres undefined),1.1
CCc1ccc(NC(=O)CSc2nnc(-c3cccnc3)n2CC)cc1,1
SMILES,CBX7 inh
COc1ccc(N2CCN(c3oc(COc4ccc(Cl)cc4)nc3C#N)CC2)cc1,0.56
CCc1nc2ccccc2n1CC(O)COc1ccc(F)cc1 (centres undefined),1
CCOc1ccc(-c2nnc(Nc3ccc(O)cc3)c3ccccc23)cc1,1
COc1cc(OC)cc(-c2nnc(NC(=O)c3ccc(S(=O)(=O)N(C)Cc4ccccc4)cc3)o2)c1,0.076*
O=C(CC(C(=O)N1CCc2ccccc21)n1ccnc1)NC1CC1 (centres undefined),1
CCN1CCCC1CNC(=O)C1CCN(S(=O)(=O)c2c(C)noc2/C=C\c2ccc(OC)cc2)CC1 (centres undefined),1.2
Cc1cccc(C)c1NC(=O)C1(S(=O)(=O)c2ccc(Cl)cc2)CC1,1.1
O=S(=O)(c1ccc(-c2csc(Nc3ccc4c(c3)OCO4)n2)cc1)N1CCCCC1,0.84
Cc1ccc(Nc2nc(-c3ccc(-c4ccccc4)cc3)cs2)cc1Cl,0.88
O=C(Nc1nnc(-c2ccc(Cl)s2)o1)c1ccc(S(=O)(=O)N2CCCCC2)cc1,0.16*
COc1ccc(C(=O)NCc2nnc(SCC(=O)Nc3cc(C)on3)o2)cc1OC,0.96
CCC(=O)Nc1nc(C)c(-c2csc(Nc3cc(OC)ccc3OC)n2)s1,0.5*
CCOc1ccc(-n2c(-c3ccccc3F)nc3c(cnn3-c3ccccc3)c2=O)cc1,0.54
COc1cc(-c2nc(-c3ccc(C)c(C)c3)c(-c3ccc(C)c(C)c3)[nH]2)cc(OC)c1O,0.49*
Cc1ccc(C2NC(C(=O)O)Cc3c2[nH]c2ccccc32)cc1 (centres undefined),1
O=C(NC1CCCC1)C(c1ccccc1)N1CCCC1 (centres undefined),1.1
COc1ccc(-n2nc3c(c2NC(=O)Cc2ccc(OC)c(OC)c2)CSC3)cc1,0.94
O=C(NCC1CCCO1)c1ccc2c(c1)NC(=O)C1CCCN21 (centres undefined),0.98
CCCCNC(=O)c1ccc2c(c1)N(Cc1cccc(Cl)c1)C(=O)c1ccccc1S2,0.92
CC(NC(=O)C1CCN(S(=O)(=O)c2cccc3cccnc23)CC1)c1ccccc1 (centres undefined),1
Cc1cc(=O)n2ccc(CN3CCCCC3)c(O)c2n1,0.0042*
COc1ccccc1NC(=O)c1c(NCc2sccc2C)sc2c1CCCCC2,0.55
Cc1cccc(NC(=O)CSc2nccn2-c2ccccc2)c1C,0.77
Cc1cccn2cc(-c3ccc(NC(=O)c4ccccc4Cl)cc3)nc12,0.96
